Screening data from PubChem.
Compounds with a hit are over-represented: about 3.5% of the library has one in this group of screens.
mHTT-CaM PPI inh: disrupts binding of mutant huntingtin to calmodulin. P42858. AlphaScreen His-mHTT/GST-CaM binding, luminescence. inhibition, % at 15 µM. hit rate 3.6% among 190,000;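 further: 0% = both proteins with DMSO and 100% = one protein alone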
Pf apPOL block: Pf-apPOL DNA polymerase inhibition. Recombinant Pf-apPOL, molecular beacon fluorescence, 1.5 h. hit rate 0.25% among 210,000. inhibition, % at 10 µM
Numbers without * were called inactive; ! = not confirmed by another sample. No stated cut-off is given here; in the data, active means inhibition above about 50%; inactive means the rest.

Results for O=C(c1ccccc1)N1CCCC(c2ccnc(-c3ccc(F)cc3)n2)C1 (stereo unspecified) ?
mHTT-CaM PPI inh: 12.8; Pf apPOL block: -4.3

How did COCCN=C1Nc2ccccc2NC12CCCN(S(=O)(=O)c1cccs1)C2 (stereo unspecified) do in these assays?
mHTT-CaM PPI inh: 19.9; Pf apPOL block: -8.2

What do the screens show for `CC(Oc1ccccc1)C(=O)NCC(C)(O)c1ccco1` (stereo unspecified)?
mHTT-CaM PPI inh: -16.0; Pf apPOL block: -1.4

How did CCCNC(=O)c1cc(C)nc2ccc(Cl)cc12 do in these assays?
mHTT-CaM PPI inh: 2.3; Pf apPOL block: -2.9

Results for COc1cc(/C=C2\C(=O)NC(=O)N(c3cccc(C)c3)C2=O)cc(OC)c1O ?
mHTT-CaM PPI inh: 4.0; Pf apPOL block: -2.9

What do the screens show for `COc1ccccc1CN1CCc2nc(Nc3ccccc3OC)ncc2C1`?
mHTT-CaM PPI inh: 20.7; Pf apPOL block: -0.9

What do the screens show for `CC(Oc1ccccc1)C(=O)N1CCc2c(c(C(=O)NCc3ccccc3)nn2C)C1` (stereo unspecified)?
mHTT-CaM PPI inh: 55.0*; Pf apPOL block: -6.8

What do the screens show for `COc1cc(/C=C2/N=C(c3cc(Cl)ccc3Cl)OC2=O)cc(OC)c1OC`?
mHTT-CaM PPI inh: 9.0; Pf apPOL block: 1.5

Results for Cc1ccc(-c2csc(Nc3ccc(F)cc3)n2)cc1C ?
mHTT-CaM PPI inh: 14.5; Pf apPOL block: -5.8

Results for CC(=O)Nc1ccc(S(=O)(=O)Nc2ccc3c(c2)oc2ccccc23)cc1 ?
mHTT-CaM PPI inh: 44.8; Pf apPOL block: -6.3

How did CCC(=O)NC(c1ccccc1OC)c1cc([N+](=O)[O-])c2cccnc2c1O (stereo unspecified) do in these assays?
mHTT-CaM PPI inh: 100.0*; Pf apPOL block: -3.9

How did O=C(Nc1ccc2c(c1)OCCO2)N1CCC2(CC1)Nc1ccccc1-n1cccc12 do in these assays?
mHTT-CaM PPI inh: 62.4*; Pf apPOL block: 4.0

Results for CC(=O)NC1=NC(=O)/C(=C\c2ccc(-c3ccc4c(c3)COC4=O)o2)S1 ?
mHTT-CaM PPI inh: 3.0; Pf apPOL block: -3.9

Results for Cc1ccc(C2=C(c3ccccc3)C(=O)C(c3ccccc3)=C2c2ccc(Cl)cc2)cc1 ?
Pf apPOL block: -4.2

Results for CC(=O)c1cc2c(cc1NC(=NS(=O)(=O)c1ccc(Cl)cc1)c1ccc(F)cc1)OCO2 ?
mHTT-CaM PPI inh: 0.0; Pf apPOL block: 0.9

How did CCCC1c2cccn2CCN1C(=O)Nc1ccc(C)c(Cl)c1 (stereo unspecified) do in these assays?
mHTT-CaM PPI inh: 79.6*; Pf apPOL block: -7.1

What do the screens show for `O=C(CSc1nc(=O)[nH]c2c1CCC2)c1ccc(Cl)cc1`?
mHTT-CaM PPI inh: 36.5; Pf apPOL block: 75.7*

What do the screens show for `CC1=NN(c2cccc(Cl)c2)C(=O)/C1=C/c1ccc(F)cc1`?
mHTT-CaM PPI inh: 8.0; Pf apPOL block: 7.4

How did COc1ccc(OCC(=O)N2CCc3cn(C)c4cccc(c34)C2)cc1 do in these assays?
mHTT-CaM PPI inh: 32.7; Pf apPOL block: -6.0

What do the screens show for `O=C1Nc2ccccc2C1=Nc1ccc(C(=O)c2ccccc2)cc1`?
mHTT-CaM PPI inh: 3.0; Pf apPOL block: -0.4

What do the screens show for `Cc1ccc([N+](=O)[O-])cc1N=Cc1cc2c(cc1[N+](=O)[O-])OCO2`?
mHTT-CaM PPI inh: 43.0; Pf apPOL block: -10.5

How did Cc1cc(C)c(S(=O)(=O)NCCn2c(C)cc3ccccc32)c(C)c1 do in these assays?
mHTT-CaM PPI inh: 62.0*; Pf apPOL block: 6.5

What do the screens show for `CCOCc1c(C)cc(C)c(C=C(C#N)C#N)c1C`?
mHTT-CaM PPI inh: -4.5

What do the screens show for `Cc1c(N=Cc2ccc(Br)cc2)c(=O)n(-c2ccccc2)n1C`?
mHTT-CaM PPI inh: -2.0; Pf apPOL block: -2.0

How did O=c1oc(-c2ccccc2Cl)nc2c1cnn2-c1ccccc1 do in these assays?
mHTT-CaM PPI inh: 90.0*; Pf apPOL block: -3.1

Results for O=C(CCCc1c[nH]c2ccccc12)N1CCc2nc3cc[nH]n3c(=O)c2C1 ?
mHTT-CaM PPI inh: 4.0; Pf apPOL block: 1.0

What do the screens show for `CC(C)C[C@@H](CN=[N+]=[N-])N1CCN(CCc2ccccc2)CCC1=O`?
mHTT-CaM PPI inh: 71.0*; Pf apPOL block: -6.5

What do the screens show for `Cc1ccc(C2CC(c3ccc(C)c(C)c3)=NN2C(=O)CN(C)C(=O)C2CC2)cc1` (stereo unspecified)?
mHTT-CaM PPI inh: 6.4; Pf apPOL block: 2.2

What do the screens show for `CC(=O)Nc1ccc(S(=O)(=O)NCCSCc2cccc(C)c2)cc1`?
mHTT-CaM PPI inh: 3.4; Pf apPOL block: -6.4

How did Cc1nc(-c2ccc(C(F)(F)F)cn2)sc1C(=O)NNS(=O)(=O)c1ccccc1C(F)(F)F do in these assays?
Pf apPOL block: 4.2

Results for CCCn1ncc(N2CCC(C(=O)N3CCN(C(C)C)CC3)CC2)cc1=O ?
mHTT-CaM PPI inh: -1.6; Pf apPOL block: 0.0

Results for O=C1c2ccccc2NC(c2ccc(F)cc2)N1c1ccccc1 (stereo unspecified) ?
mHTT-CaM PPI inh: 1.0; Pf apPOL block: 2.9

Results for CC1=NN(c2ccc(I)cc2)C(=O)/C1=C/c1ccc(N(C)C)cc1 ?
mHTT-CaM PPI inh: 57.0*; Pf apPOL block: -1.3

Results for Oc1cccc(CNc2ccc(F)c(Cl)c2)c1 ?
mHTT-CaM PPI inh: 18.7; Pf apPOL block: -5.2

Results for O=[N+]([O-])c1ncn(CNc2cc(Br)cc3cccnc23)n1 ?
mHTT-CaM PPI inh: 65.0*; Pf apPOL block: -2.4

What do the screens show for `CCc1cccc(N=c2oc3c(C)ncc(CO)c3cc2C(=O)Nc2ccccc2CC)c1`?
mHTT-CaM PPI inh: 3.0; Pf apPOL block: 2.8

How did O=S(=O)(N(Cc1ccccc1)[C@H](CO)Cc1ccccc1)N(Cc1ccccc1)[C@H](CO)Cc1ccccc1 do in these assays?
mHTT-CaM PPI inh: 0.5; Pf apPOL block: -1.5

What do the screens show for `Cc1cc(C)n(-c2nc(N3CCOCC3)nc(C)c2[N+](=O)[O-])n1`?
mHTT-CaM PPI inh: -1.0; Pf apPOL block: 68.9*!

Results for O=C1CCN(CCc2ccccc2)CCN1[C@H](COc1ccccc1)c1ccccc1 ?
mHTT-CaM PPI inh: 100.0*; Pf apPOL block: 1.1

Results for CC1Cn2cc(-c3ccc([N+](=O)[O-])cc3)nc2S1 (stereo unspecified) ?
mHTT-CaM PPI inh: 18.0; Pf apPOL block: 50.7*

Results for CNC(=O)c1ccc(-n2cccc2)nc1 ?
mHTT-CaM PPI inh: 4.9; Pf apPOL block: -1.3

Results for CC(=O)c1ccc(NC(=O)c2sc3nc(-c4ccccc4)cn3c2C)cc1 ?
mHTT-CaM PPI inh: 11.0; Pf apPOL block: -2.8

What do the screens show for `Cc1cc(C)cc(C(=O)Nc2ccc3c(c2)Sc2ncccc2C(=O)N3C)c1`?
mHTT-CaM PPI inh: 72.9*; Pf apPOL block: 1.1

What do the screens show for `CC(C)(C)N=C1Nc2ccccc2CNC12CCN(C(=O)Cc1ccccc1F)C2` (stereo unspecified)?
mHTT-CaM PPI inh: 53.2*; Pf apPOL block: -9.7

What do the screens show for `Cc1ccc(C)c(NC(=O)COc2ccc(Br)cc2C)c1`?
mHTT-CaM PPI inh: -4.2; Pf apPOL block: 0.1

What do the screens show for `O=C(CSc1nnc(-c2ccco2)c(-c2ccco2)n1)Nc1cccc([N+](=O)[O-])c1`?
mHTT-CaM PPI inh: 98.0*; Pf apPOL block: 4.1

Results for O=C1CC(c2ccc(Br)cc2)c2c(ccc3ncccc23)N1 (stereo unspecified) ?
mHTT-CaM PPI inh: 5.0; Pf apPOL block: -3.2

Results for N#C/C(=C\c1ccc(Sc2nc3ccccc3[nH]2)o1)c1nc2ccccc2[nH]1 ?
mHTT-CaM PPI inh: 100.3*; Pf apPOL block: -5.9

How did Cc1c(C(c2ccco2)c2c(C)n(C)n(-c3ccccc3)c2=O)c(=O)n(-c2ccccc2)n1C do in these assays?
mHTT-CaM PPI inh: 1.0; Pf apPOL block: 3.3

Results for CCCn1cnc2c(-c3ccc(Br)cc3)csc2c1=O ?
mHTT-CaM PPI inh: -24.4; Pf apPOL block: -14.1
